Assay outcomes: PubChem, several laboratories
In the library only some 2.1% were active in any assay of this set; here they are far more common.
aDG glyco up = activators of alpha-DG glycosylation, primary screen, uHTS, Pro5-aDG cells, AlphaScreen; alpha-DG glycosylation AlphaScreen (IIH6); 0% Pro5, 100% B10-LARGE cell signal; activation, % at 10 µM; 360,000 compounds, 0.22% hits; AID 624168, 2012;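 active means activation of at least 8% versus controls, or a plate z-score of at least 8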;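 further: Pro5 are CHO cells carrying HIG-tagged alpha-DG that lacks glycosylation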
COUP-TFII inh = NR2F2 transcriptional activity inhibitors, primary screen, cell-based, luciferase reporter, HEK293T, luminescence; COUP transcription factor 2 (Homo sapiens), P24468; HEK293T NGFI-A luciferase reporter; inhibition, % at 8.6 µM; 370,000 compounds, 0.7% hits;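 active means inhibition above a per-plate cutoff, mean inhibition of test wells between control levels plus 3 SD, cut at about 38% in these data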;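 further: cells cotransfected with COUP-TFII expression vector driving the NGFI-A reporter; 0% = median of COUP-TF2 test wells and 100% = reporter-only cells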
Target sequence (P24468 whole entry, looked up): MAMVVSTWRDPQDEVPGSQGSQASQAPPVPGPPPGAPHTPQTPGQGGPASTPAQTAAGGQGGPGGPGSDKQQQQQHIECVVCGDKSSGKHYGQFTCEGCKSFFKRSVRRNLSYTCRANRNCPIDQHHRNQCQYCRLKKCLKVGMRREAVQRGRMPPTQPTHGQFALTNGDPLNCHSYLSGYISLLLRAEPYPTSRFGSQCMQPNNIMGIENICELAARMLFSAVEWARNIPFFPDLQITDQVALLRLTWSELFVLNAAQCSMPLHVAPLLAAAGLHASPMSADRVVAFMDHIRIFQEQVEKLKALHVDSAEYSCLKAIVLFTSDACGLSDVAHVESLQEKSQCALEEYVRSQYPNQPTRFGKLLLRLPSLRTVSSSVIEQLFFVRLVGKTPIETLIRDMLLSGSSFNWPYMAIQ
HIV Env fusion = inhibitors of HIV-1 Env-driven cell-cell fusion, primary screen, HeLa-JRFL effector, CEM21 target cells, luciferase. 360,000 compounds, 1.1% hits. inhibition, % at 12.3 µM;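 active means mean replicate inhibition score of at least 50 and every replicate individually at or above 50; inconclusive means only one of the two criteria met; inactive means mean below 50 and not all replicates reaching 50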;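 further: 0% = plate neutral controls and 100% = maraviroc near 300 nM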
Gli-Sufu block = Gli-Sufu pathway antagonists, primary screen, luciferase luminescence, Sufu-KO-LIGHT cells, uHTS; Sufu-KO-LIGHT fibroblasts, Gli luciferase reporter luminescence; inhibition, % at 5 µM; 340,000 compounds, 0.74% hits;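 active means inhibition above about 55%, limit read from the data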;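 further: 0% = DMSO-treated cells and 100% = wells with medium but no cells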
GalR3 antag = GalR3 antagonists in HEK293 cells, primary screen, cell-based, fluorescence readout. Galanin receptor type 3 (Homo sapiens), O60755. HEK293 GalR3-CNG cAMP membrane potential fluorescence; galR3 body fused to GalR1 C-terminus. inhibition, % at 3 µM. 360,000 compounds, 0.44% hits;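 active means inhibition above the screen-wide average plus 3 SD, cut at about 13% in these data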;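 further: forskolin and galanin both at EC90 stimulate the cells; cAMP rise reported by CNG channel membrane potential dye signal; 0% = forskolin plus galanin with DMSO and 100% = forskolin alone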
GalR3 conf = GalR3 antagonist hit confirmation, cell-based, fluorescence, triplicate | shares compounds with GalR3 antag | HEK293 GalR3 CNG cAMP biosensor, membrane potential fluorescence; galR3 fused to GalR1 carboxy tail; challenged with forskolin and galanin at EC90 | inhibition, % at 3 µM | 1,600 compounds, 59% hits | AID 652245, 2013;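 active means inhibition above the primary screen's cutoff, the mean inhibition of all screened compounds plus 3 SD, cut at about 13% in these data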;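 further: 0% = forskolin plus galanin and 100% = forskolin alone with DMSO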
CNG parental = nonspecific cAMP agonists in parental HEK-CNG cells, counter-screen for GalR3 antagonist project, cell-based, fluorescence, high throughput | shares compounds with GalR3 antag | HEK293-CNG parental cells, cAMP membrane potential fluorescence; normalised: DMSO wells 0%, forskolin wells 100% | activation, % at 3 µM | 1,600 compounds, 10% hits | AID 652268, 2013; in the data active means activation above about 1.3%
Gal4-VP16 ctr = Gal4-VP16 luciferase reporter inhibitors, counter-screen for COUP-TFII antagonist project, cell-based, luminescence, HEK293 | shares compounds with COUP-TFII inh | inhibition, % at 8.5 µM | 2,500 compounds, 25% hits | AID 687007, 2013; in the data active means inhibition above about 13%
COUP-TFII conf = NR2F2 transcriptional activity inhibitors, confirmation, cell-based, luciferase reporter, HEK293, triplicate | HEK293 NGFI-A luciferase reporter, luminescence | AID 687008, 2013 | inhibition, % at 8.5 µM | shares compounds with COUP-TFII inh | 2,500 compounds, 45% hits;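 active means mean inhibition over three repeats above a set limit taken from the earlier primary screen, cut at about 38% in these data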;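 further: 100% = cells given the luciferase reporter alone without the COUP-TF2 vector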
* = called active by the depositor; u = inconclusive; x = not tested or not shown; [ ] = dose if it differs, or a comment.

SMILES	aDG glyco up	COUP-TFII inh	HIV Env fusion	Gli-Sufu block	GalR3 antag	GalR3 conf	CNG parental	Gal4-VP16 ctr	COUP-TFII conf
COC(=O)c1ccc(Oc2nc(C)cc(Oc3ccccc3)n2)cc1	0	-14	x	0	-5	x	x	x	x
COc1ccc(CCNc2ncnc3sc(C)cc23)cc1OC	3	79*	5	69*	86*	110*	0	-1	68*
CC(C)CCOc1cccc(OCC(=O)Nc2ccncc2)c1	1	62*	12	22	92*	110*	-1	-3	55*
CC(C)NC(=O)N1CCCN(c2nc3ccc(Cl)cc3s2)CC1	0	41*	21	-7	20*	7	0	-31	5
O=C(COC(=O)C(O)C(O)C(=O)OCC(=O)c1ccc(C(F)(F)F)cc1)c1ccc(C(F)(F)F)cc1 (configuration not stated)	0	23	8	5	13*	10	0	x	x
C[C@@H]1CCCCO[C@@H](CN(C)C(=O)c2ccccc2)[C@H](C)CN([C@H](C)CO)C(=O)c2cc(NC(=O)NC3CCCCC3)ccc2O1	x	x	16[16.7 µM]	x	x	x	x	x	x
C/C=C/c1ccc2c(c1)O[C@@H](CN(C)CC1CCOCC1)[C@H](C)CN([C@H](C)CO)S2(=O)=O	x	x	13[16.7 µM]	x	x	x	x	x	x
O=C1c2ccc(Oc3cccc([N+](=O)[O-])c3)cc2C(=O)N1c1ccccn1	0	4	8	-3	-4	x	x	x	x
COc1ccc(-c2sc3cc4c(cc3c2C#CCO)OCO4)cc1	0	6	-36	-10	-6	x	x	x	x
O=C(Nc1ccc(Oc2ccccc2)cc1)c1csc(COCCO)n1	1	43*	45	x	92*	113*	-1	-26	27
O=C(COc1ccc2ccccc2c1Br)Nc1ccncc1	1	51*	-55	-2	61*	60*	0	-79	-2
COc1ccc(-c2ocnc2C(=O)NCc2nn(-c3ccccc3)nc2C)cc1	1	60*	-4	4	19*	84*	1	3	41*
Cc1nnc(SCC(=O)Nc2ccccc2NC(=O)CSc2nnc(C)s2)s1	0	3	x	2	-1	x	x	x	x
C[C@@H]1CN([C@@H](C)CO)C(=O)c2cc(NS(=O)(=O)c3ccccc3)ccc2O[C@@H](C)CCCCO[C@@H]1CN(C)C(=O)c1ccccc1	x	x	2[16.7 µM]	x	x	x	x	x	x
CC(NC(=O)CC1CCCCC1)c1ccccc1 (configuration not stated)	0	5	24	-4	-11	x	x	x	x
O=C(O)c1cc(-c2ccccc2)nc2nc(N3CCCCC3)sc12	x	-18	-45	x	13*	0	0	x	x
COc1ccccc1C(=O)N/C(=C\c1ccc(Br)cc1)C(=O)NCCC(=O)O	0	10	4	-5	4	x	x	x	x
C[C@@H]1CN([C@H](C)CO)C(=O)c2cc(C3=CCCC3)cnc2O[C@@H]1CN(C)C(=O)c1ccc(F)cc1	x	x	-27[16.7 µM]	x	x	x	x	x	x
CCN(CC)CC(=O)NCc1cc(-c2ccc(OC)cc2)no1	0	-9	x	0	-3	x	x	x	x
CNc1ncnc2c1ncn2[C@@H]1O[C@H](CO)[C@@H](O)[C@H]1O	0	-41	15	-3	77*	17*	0	x	x
CC1(C)CC(=O)/C(=C(\O)CCCN2C(=O)c3ccccc3C2=O)C(=NCC(=O)O)C1	0	-17	-3	-16	15*	1	0	x	x
C=CCC1(CC=C)CCCN1C(=O)c1cc(COc2ccc(C)nc2)on1	2	57*	-2	77*	99*	103*	0	-47	55*
CCN(CC)S(=O)(=O)c1ccc(/C=C/C(=O)Nc2ccc(Br)cc2F)cc1	3	56*	42	21	59*	99*	0	0	70*
CS(=O)(=O)Nc1ccc2c(c1)[C@@H]1C[C@@H](CC(=O)NCc3cccc(F)c3)O[C@H](CO)[C@@H]1O2	x	x	11[16.7 µM]	x	x	x	x	x	x
Nc1nc2ccccc2cc1C(=O)NCc1ccc(-c2ccccc2)cc1	1	65*	32	x	87*	97*	0	7	68*
SMILES	aDG glyco up	COUP-TFII inh	HIV Env fusion	Gli-Sufu block	GalR3 antag	GalR3 conf	CNG parental	Gal4-VP16 ctr	COUP-TFII conf
CCCCCCCCCCn1c2c(c(=N)c3c1CCC3)CCC2	1	81*	69*	92*	28*	39*	24*	21*	79*
O=C(O)Cc1csc(-c2cccc(F)c2)n1	0	11	9	-7	x	0	0	x	x
O=C(C[C@H]1CC[C@@H](NC(=O)NC2CCCCC2)[C@@H](CO)O1)NCc1ccccc1	x	x	-2[16.7 µM]	x	x	x	x	x	x
Brc1ccc(-c2ccccc2)cc1	0	3	x	18	-2	x	x	x	x
c1ccc(CN2CCC(N3CCN(Cc4ccc5c(c4)OCO5)CC3)CC2)cc1	1	38*	1	5	40*	0	6.0*	1	8
CCOC(=O)C1CCN(C(=O)c2ccc(OCC(=O)Nc3cccc(C(F)(F)F)c3)c(OC)c2)CC1	4	66*	5	38	92*	107*	0	-6	59*
CCc1ccc(S(=O)(=O)/N=C2\C=C(Nc3cccc(C(=O)O)c3)C(=O)c3ccccc32)cc1	0	-11	1	-18	-10	x	x	x	x
CC(=O)c1c(C)[nH]c(C(=O)COc2cc(C)ccc2C(C)C)c1C	5	69*	x	-5	73*	113*	0	8	66*
C[C@H]1CN([C@@H](C)CO)C(=O)c2cc(NS(=O)(=O)c3ccccc3)ccc2O[C@@H]1CN(C)S(=O)(=O)c1cn(C)cn1	x	x	-19[16.7 µM]	x	x	x	x	x	x
FC(F)(F)c1cnc(NNC(=S)Nc2ccccc2Cl)c(Cl)c1	0	42*	33	26	55*	4	0	18*	14
Cc1cc(C(=O)Nc2cccc3c2O[C@@H](CN(C)Cc2ccc(C(F)(F)F)cc2)[C@@H](C)CN([C@H](C)CO)C3=O)n(C)n1	x	x	9[16.7 µM]	x	x	x	x	x	x
